Laboratory results taken from PubChem BioAssay (NCI).
Compounds without any hit were thinned out: in the full panel of roughly 83,000, 20% have a hit.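 Percent growth is the endpoint: 0 to 100 indicates growth inhibition (40 means 60% inhibition), 0 means no net growth, and negative values indicate cell death.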 Active and inactive are the calls of the source. How the source made its calls: active means growth percent below 10; inactive means the rest.

Assays:
Experiment in all cases: NCI-60 one-dose screen, 48 h (100 = growth as untreated, 0 = no growth, -100 = all killed)
Conditions in all cases: 10 µM unless noted
[1] = test system: HCT-15 colon
[2] = test system: HT29 colon
[3] = test system: SNB-75 CNS
[4] = test system: SNB-19 CNS
[5] = test system: U251 CNS
[6] = test system: PC-3 prostate
[7] = test system: SK-MEL-5 melanoma
[8] = test system: UACC-62 melanoma
[9] = test system: LOX IMVI melanoma
[10] = test system: SK-MEL-28 melanoma
[11] = test system: SK-MEL-2 melanoma
[12] = test system: EKVX NSCLC
[13] = test system: SN12C renal
[14] = test system: UO-31 renal
[15] = test system: TK-10 renal
[16] = test system: ACHN renal
[17] = test system: CAKI-1 renal
[18] = test system: A498 renal
[19] = test system: CCRF-CEM leukemia
[20] = test system: MOLT-4 leukemia

Measured: growth

O=C(Cc1n[nH]c(=O)c2ccccc12)OCc1c(Cl)cccc1Cl
inactive: [1] 43.6% | [2] 51.4% | [3] 90% | [4] 105% | [5] 54% | [6] 80.5% | [7] 56.9% | [8] 70.4% | [9] 47.1% | [10] 112% | [11] 35.5% | [12] 154% | [13] 102% | [14] 103% | [15] 99% | [16] 74.7% | [17] 107% | [18] 91.3% | [19] 61% | [20] 32.9%

COc1ccc(C2NC3=C(CCCC3)C(C#N)(C#N)C2(C#N)C#N)cc1 (centres undefined)
inactive: [1] 65.9% | [2] 79.9% | [3] 88.6% | [4] 88.5% | [5] 107% | [6] 104% | [7] 101% | [8] 75.4% | [9] 91.8% | [10] 106% | [11] 98.8% | [12] 88.2% | [13] 88.7% | [14] 75.7% | [15] 79.7% | [17] 78% | [18] 111%
active: [19] 7.38% | [20] 9.29%

Cc1ccc2nc(-c3c(CCCO)noc3N)[nH]c(=O)c2c1
inactive: [1] 105% | [2] 113% | [3] 82.2% | [4] 113% | [5] 99.6% | [6] 96% | [7] 99.6% | [8] 104% | [9] 100% | [10] 112% | [11] 105% | [12] 101% | [13] 111% | [14] 47% | [15] 95.5% | [16] 113% | [17] 97.1% | [19] 88.5% | [20] 83.7%

COc1ccc(/C=C2\Oc3cc(OCCN4CCCC4)ccc3C2=O)c(OC)c1
inactive: [1] 80.2% | [2] 17.6% | [3] 93.2% | [4] 92.2% | [5] 76.5% | [6] 84.9% | [7] 90.2% | [8] 101% | [9] 81.2% | [10] 96.9% | [11] 101% | [12] 98.1% | [13] 92.2% | [14] 81.2% | [15] 115% | [16] 95.7% | [17] 92.4% | [20] 86.7%

COc1cccc2cc(-c3cc4ccccc4[nH]3)/c(=N/C(=S)Nc3ccccc3)oc12
active: [3] -45.3%
inactive: [1] 89.2% | [2] 81.8% | [4] 66.1% | [5] 77% | [6] 68.8% | [7] 76.1% | [8] 76% | [9] 80% | [10] 80.1% | [11] 91.5% | [12] 87.3% | [13] 80.6% | [14] 81.5% | [15] 102% | [17] 41% | [18] 92.4% | [20] 105%

CCOc1ccc(/C=C/C=N/NC(N)=S)cc1
inactive: [1] 58.4% | [2] 62.1% | [3] 80.9% | [4] 95.8% | [5] 90.1% | [6] 94.1% | [7] 96% | [8] 81.9% | [9] 77.4% | [10] 102% | [11] 108% | [12] 95.5% | [13] 80.4% | [14] 38.3% | [15] 74.1% | [17] 83.9% | [18] 77.7% | [19] 62.6% | [20] 35.8%

COc1cccc(-n2cc(-c3nc(Cl)c4ccccc4n3)nn2)c1
inactive: [1] 98.2% | [2] 53.1% | [3] 72.3% | [4] 94% | [5] 153% | [6] 97.5% | [7] 95.1% | [8] 97.4% | [9] 109% | [10] 95% | [11] 89.5% | [13] 95.2% | [14] 78.3% | [15] 105% | [16] 112% | [17] 99.1% | [18] 72.9% | [19] 103% | [20] 104%

CCN1C(=O)/C(=c2\sc3n(c2=O)C2C(NN=3)N(CC)C(=S)N2CC)c2ccccc21 (centres undefined)
inactive: [1] 100% | [2] 111% | [3] 84.6% | [4] 97.2% | [5] 97.3% | [6] 94% | [7] 103% | [8] 97.8% | [9] 98.4% | [10] 108% | [11] 102% | [12] 96.9% | [13] 99.4% | [14] 81.2% | [15] 133% | [16] 100% | [17] 76% | [20] 103%

CCCCCc1c(C)[nH]c(/C=c2\[nH]/c(=C3/C=c4ccccc4=N3)cc2OC)c1C
inactive: [4] 10.5%
active: [1] -29.8% | [2] -13.4% | [3] -22.6% | [5] -95.1% | [6] -6.91% | [7] -98.7% | [8] -78.9% | [9] -85.2% | [10] -60.2% | [11] -73.9% | [13] -51.4% | [14] -89.7% | [15] -47% | [16] -78.3% | [17] -38.7% | [18] -29.4% | [19] -19% | [20] -23.1%

CCN1C(=O)N(CC)C2C1NN=c1s/c(=C\c3cccc(F)c3)c(=O)n12 (centres undefined)
active: [3] 6.61% | [7] -30.7% | [18] -15.3%
inactive: [1] 15.7% | [2] 10.4% | [4] 34.6% | [5] 29.4% | [6] 24.7% | [8] 33.3% | [9] 24.4% | [10] 57.8% | [11] 51.5% | [12] 64.3% | [13] 31.5% | [14] 50.8% | [15] 61.8% | [17] 40.8% | [20] 19.1%

C=C1C(=O)O[C@H]2[C@H]1CC/C(COC(=O)NCCc1cccc(OC)c1)=C\CC[C@@]1(C)O[C@@H]21
active: [1] 5.34% | [2] 1.86% | [9] 3% | [17] 8.84% | [19] 4.38%
inactive: [3] 76.1% | [4] 56.9% | [5] 66% | [6] 50.5% | [7] 87.6% | [8] 22.8% | [10] 46.7% | [11] 68.5% | [12] 68.3% | [13] 42.6% | [14] 32% | [15] 24.9% | [18] 82.4% | [20] 11.5%

O=C(O)c1ccc(-n2cc(CNc3ccc(C(F)(F)F)cc3)c(-c3ccccc3)n2)cc1
inactive: [1] 84.3% | [2] 114% | [3] 92.1% | [4] 102% | [5] 81% | [6] 79.7% | [7] 91.5% | [8] 72.9% | [9] 89.2% | [10] 95.2% | [11] 93.8% | [12] 91.8% | [13] 94.6% | [14] 80.5% | [15] 110% | [17] 87.2% | [18] 87.6% | [19] 91.4% | [20] 76.5%

OCc1c(-c2ccccc2)nc2sccn12
inactive: [1] 97.2% | [2] 109% | [3] 122% | [4] 85.5% | [5] 95.6% | [6] 95.7% | [7] 80.2% | [8] 101% | [9] 104% | [10] 122% | [11] 108% | [12] 86.9% | [13] 105% | [14] 94.8% | [15] 106% | [16] 98.4% | [17] 96.6% | [19] 17.9% | [20] 117%

CCC(c1ccc(OC)cc1)C(CC)c1ccc(O)c(CN2CCCC2)c1 (centres undefined)
active: [1] 1.62% | [2] 4.26% | [5] 7.11% | [7] -91.8% | [8] -74.1% | [9] -79.1% | [10] -50.9% | [11] -37.6% | [20] 1.69%
inactive: [3] 71.5% | [4] 40.6% | [6] 24.4% | [12] 11.3% | [13] 23.3% | [14] 15% | [15] 54.5% | [16] 39.3% | [17] 32.6% | [19] 19.7%

NC(=O)c1ccc2c(c1)OCO2
inactive: [1] 102% | [2] 103% | [3] 84.2% | [4] 109% | [5] 107% | [6] 98.9% | [7] 99.2% | [8] 103% | [9] 95.4% | [10] 108% | [11] 114% | [12] 95.1% | [13] 108% | [14] 102% | [15] 91.7% | [17] 93.5% | [18] 86.8% | [19] 102% | [20] 105%

COc1ccc(NC(=S)/N=c2\oc3c(OC)cccc3cc2-c2cc3ccccc3[nH]2)cc1
inactive: [1] 84.1% | [2] 82.8% | [4] 57.8% | [5] 75.7% | [6] 58.4% | [7] 72.1% | [8] 76.4% | [9] 76.8% | [10] 69.9% | [11] 90.2% | [12] 79.6% | [13] 84.7% | [14] 95.2% | [15] 96% | [16] 44.8% | [17] 28.3% | [20] 99.1%
active: [3] -12.2%

CN(C)C/C=C/C(=O)Nc1cc2c(Nc3cccc(Cl)c3F)ncnc2cc1OCCOC(F)F
inactive: [1] 21.8% | [2] 18.2% | [4] 57.1% | [5] 50.3% | [6] 40.2% | [7] 73.4% | [8] 53.5% | [9] 43.9% | [10] 78.2% | [11] 70.1% | [12] 19.2% | [13] 12.6% | [14] 16.1% | [15] 22.4% | [17] 10.1% | [19] 63.1% | [20] 38.6%
active: [3] 1.35% | [18] -14.5%
